# This is one part of a sample in which hits are shown more often than they occur.
# AmpC detergent: AmpC beta-lactamase inhibition with detergent present. P00811. AmpC hydrolysis of nitrocefin, absorbance 480 nm, 0.01% Triton. Potency, µM (highest dose often 114 µM), for inactives: at the top dose activity change, negative = inhibition, actives largely listed as inhibitors. 370,000 compounds, 0.041% hits;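 also: potency is read from the fitted curve at half-maximal effect; 0% = no-compound wells and -100% = no-enzyme wells; nearly all actives have a fitted effect of over 25% in size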
# Target sequence (P00811 whole entry, looked up): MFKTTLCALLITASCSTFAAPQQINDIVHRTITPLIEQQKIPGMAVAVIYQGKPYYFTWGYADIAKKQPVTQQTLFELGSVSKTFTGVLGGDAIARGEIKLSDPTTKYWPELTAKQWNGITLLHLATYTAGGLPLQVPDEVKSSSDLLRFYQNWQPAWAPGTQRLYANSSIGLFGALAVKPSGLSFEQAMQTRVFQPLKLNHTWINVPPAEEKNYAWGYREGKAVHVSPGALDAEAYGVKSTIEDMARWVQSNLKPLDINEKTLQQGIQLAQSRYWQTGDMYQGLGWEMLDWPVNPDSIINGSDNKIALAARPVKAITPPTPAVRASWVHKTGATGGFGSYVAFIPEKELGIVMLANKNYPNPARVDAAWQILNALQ
#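 AmpC (5.3 nM in the dispensed reagent) in 20 mM phosphate pH 7.0 with 0.01% (detergent screen) or 0.0001% Triton X-100 was preincubated with compounds for 15 min at room temperature. Nitrocefin was then added from an 800 uM solution, and hydrolysis was followed at 480 nm.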
# AmpC no deterg: blocks E. coli AmpC beta-lactamase in detergent-free assay. AmpC nitrocefin hydrolysis, absorbance 480 nm, 0.0001% Triton. Potency, µM (top dose mostly 57.1 µM), inactives show at the highest dose activity change, negative = inhibition, most hits filed as inhibitors. 330,000 compounds, 0.52% hits. P00811. AID 485341;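 also: potency is read from the fitted curve at half-maximal effect; plate controls were no compound for no effect and no enzyme for full effect; nearly all actives have a fitted effect of over 20% in size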
#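 20 mM phosphate pH 7.0 + 0.01% (detergent screen) or 0.0001% Triton X-100; 5.3 nM AmpC reagent; cpd preinc 15 min RT; nitrocefin (800 uM stock) to start; A480 q20 s × 4 min; Activity was normalised to no-enzyme and no-compound control wells.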
# Shiga toxin inh: inhibitors of Shiga toxin in Vero cells; Vero cells, Shiga toxin protein synthesis inhibition reporter; inhibition, % at 38.7 µM; AID 2315; 290,000 compounds, 9.2% hits; in the data active = inhibition mostly above about 28%, no sharp cut-off; inactive = mostly below about 43%; also: 0% is about no effect
# CHX counter: affects cycloheximide protein synthesis inhibition readout, counter-screen; max response, %; 300,000 compounds, 12% hits; AID 2314; cell reporter, cycloheximide protein synthesis inhibition counterscreen; in the data active = max response mostly above about 13%, no sharp cut-off; inactive = mostly below about 14%; also: read at 38.3 µM for the half of the compounds with a filed dose; 0% is about no effect
# AMA1-RON2 inh: inhibitors of Plasmodium falciparum AMA1-RON2 interaction | AlphaScreen AMA1-biotinylated RON2 peptide binding | Potency, µM (titrated, usually from 58.2 µM), for inactives: top-dose activity change, negative = inhibition, actives largely listed as inhibitors | 360,000 compounds, 0.2% hits;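 also: potency is read from the fitted curve at half-maximal effect; 0% = vehicle wells and -100% = peptide control; nearly all actives have a fitted effect of over 45% in size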
#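 AMA1 (3D7) with his tag at 25 nM final met compounds first, then biotinylated RON2 peptide at 25 nM; detection used donor plus acceptor beads, 10 µg/mL apiece, read by AlphaScreen after 30 min at room temperature.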
# SARS PLP yeast: blocks SARS-CoV papain-like protease in a yeast assay. S. cerevisiae expressing SARS-CoV PLpro, growth rescue. 330,000 compounds, 0.19% hits. Potency, µM (top dose mostly 32.9 µM), for the others: top-dose activity, positive = growth rescue, usual class: activators. AID 485353; calls by dose curve; also: potency is read from the fitted curve at half-maximal effect; 0% is about no effect; nearly all actives have a fitted effect of over 55% in size
# * marks the source's active call; other numbers are inactive results; u = inconclusive; x = no result given; [ ] = dose if it differs, or a comment. Unless noted, calls follow the shape of the dose curve; as a rule, active = well fitted curve in the direction sought with a large enough effect; inconclusive = small, poorly fitted or top-dose-only effect, or another doubt; inactive = no such curve, though single readings can be large; an effect the other way counts as inactive or inconclusive.
SMILES,AmpC detergent,AmpC no deterg,Shiga toxin inh,CHX counter,AMA1-RON2 inh,SARS PLP yeast
O=C(O)Cn1c(O)c(C2=c3ccccc3=NC2=O)sc1=O,-3%,-11%,21,10,35%,0%
O=C(Nc1ccc(N2CCCC2)cc1)C(c1ccccc1)c1ccccc1,-3%,-7%,-9,-7,-20%,0%
CC(=O)Nc1nonc1-c1nnc(SCC(=O)Nc2ccc(C)cc2C)n1C,6%,x,x,x,x,x
COc1ccccc1CNC(=O)CN1C(=O)COc2ccc(S(=O)(=O)NC3CCCC3)cc21,-6%,-37%,-10,21*,-10%,-2%
Cc1ccc(Nc2ncnc(N)n2)cc1C,-7%,-7%,50*,26*,2%,0%
CCCOC(=O)c1c(NC(=O)/C=C/c2cnn(C)c2C)sc(C(=O)OC)c1C,3%,-16%,-4,-2,10%,0%
O=C(COC(=O)c1cc(F)c(F)cc1Cl)NC1CCCCCC1,x,x,x,x,18%,x
Cc1c(/C=N/NC(=O)c2ccccc2O)c2ccccn2c1C(=O)c1ccc(F)cc1,12%,-39%,27,15*,12%,5%
Cc1ccc(COc2ccccc2C(=S)N2CCCC2)cc1,u,-24%,20,17*,-20%,-2%
CCN1CCN(C(=O)c2ccc3c(=O)n(Cc4ccccc4OC)c(=S)[nH]c3c2)CC1,1%,35%,-3,-1,30%,2%
Cc1cccnc1NC(=O)c1sc2ccccc2c1Cl,-6%,-19%,90*,51*,121%,-16%
CCOC(=O)/C=C/C(=O)Nc1ccccc1-c1ccccc1NC(=O)/C=C/C(=O)OCC,u,-14%,13,33*,-9%[2.32 µM],-4%
COC(=O)CC/C(O)=C1/C(=N)CC(C)(C)CC1=O,1%,-10%,-16,1,24%,7%
CCNC(=O)C1(C)CCN(C(=O)c2ccc(OC)cc2OC)C1 (centres undefined),x,x,x,x,10%,x
Fc1ccc(F)c(NC(=S)NCCc2ccccc2)c1,u,-23%[11.4 µM],96*,30*,15%,2%
CN(C(=O)c1ccncc1)c1nnc(-c2cccnc2)s1,u,-17%,-3,-3,-5%,-2%
CCOc1ccc(-c2nc(N)ncc2-c2ccc(Cl)cc2)c(O)c1,-2%,-34%,1,3,-1%,-6%
Cn1c(C(=O)Nc2ccc3c(c2)OCCO3)cc2sccc21,-13%,-40%,47*,36*,-10%,-9%
Cc1ccccc1COc1ccc(-c2nn[nH]n2)cc1,-10%,-5%,32*,27*,8%,-1%
COc1cc(SC)ccc1C(=O)N(C)Cc1ccccc1,-3%,-11%,28,22*,-7%,0%
CCOC(=O)c1cnc(-n2nc(C)cc2C)nc1Nc1ccc(O)cc1,0%,-12%,-4,4,19%,-1%
CCOc1ncccc1C(=O)OCCN1C(=O)c2ccccc2C1=O,-14%,1%,-15,-2,0%,5%
CCN(CC)C(=O)c1cn(-c2ccccc2)nc1-c1ccc2c(c1)OCCO2,4%,169%,-1,-6,-4%,-3%
CCOc1ccc(NC(=O)Nc2cnccn2)cc1,-2%,-8%,59,16*,9%,0%
COc1cc2nc(-c3ccccc3)nc(N3CCCC3)c2cc1OC,-8%,-12%,-13,10,x,1%
COc1cccc(C(=O)NNC2OC(CO)C(O)C2O)c1 (centres undefined),6%,-22%,69*,31*,0%,0%
Cc1cccc2cc(CN(CCCO)C(=O)Nc3ccc(Cl)cc3)c(=O)[nH]c12,-7%,42%,20,3,-7%,25%
O=C(N/N=C/c1cccc(Oc2ccccc2)c1)c1ccncc1,1%,4%,13,12,-5%,-7%
CC1Cc2cc(S(=O)(=O)NCc3ccccc3)ccc2N1C(=O)C1CC1 (centres undefined),2%,-15%,2,26*,-7%,3%

# Screening results from PubChem.
